Molecules are shown by their SMILES. Out of some 360,000 compounds screened, about 11,000 (3.1%) were called active. Not shown: some 4% with an inconclusive outcome. Calls come from the whole dose curve; as a rule, active = well fitted inhibition curve with a large enough effect; inconclusive = small, poorly fitted or top-dose-only effect; inactive = no such curve, though single readings can be large or run the other way. Shown is part of a subset that was picked to be rich in actives. Entries that show only a call come without a potency.
Potency is the fitted concentration of half-maximal effect.

This test concerns the target Schistosoma mansoni thioredoxin glutathione reductase (TGR) (UniProt Q962Y6). The test is described as follows: qHTS Assay for the Inhibitors of Schistosoma Mansoni Peroxiredoxins. Note: nearly all actives have a fitted effect of over 60% in size. The following applies: purified TGR, DTNB reduction, TNB absorbance 405 nm; series mostly up to 114 µM. Summed up: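 First, TGR (20 nM dispensed) and NADPH were mixed with compound. Second, a 15 min room-temperature incubation followed. Third, further NADPH and then DTNB were added to start the reaction. Finally, TNB absorbance was monitored kinetically.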
Take `O=C(c1c(Cl)nc2sccn12)N1CCCc2ccccc21`: the Potency result is “inactive”. In the case of `CCN(CCCNC(=O)c1cc(Nc2ccc(OC)cc2)nc2ccccc12)c1cccc(C)c1`, the Potency result was “inactive”. Consider `CC1(C)CC(=O)C(C=NCCN2CCN(C(=S)Nc3cccc(Cl)c3)CC2)=C(O)C1`, for which the Potency entry was “inactive”. Regarding `CCOc1ccccc1NC(=O)Cn1c2ncccc2c(=O)n1-c1ccc(C)c(C)c1`, the Potency result was “inactive”. To `Cc1cc(C)c(-c2n[nH]c3c2C(c2ccccc2F)N(CCO)C3=O)c(O)c1` (stereo not drawn) belongs “inactive”.

As for `O=C(CSc1oc(-c2ccco2)nc1S(=O)(=O)c1ccccc1)c1ccc(Cl)cc1`, the Potency entry is “inactive”.

With `CCN(C(=O)Cn1cnc2sc(C)c(S(=O)(=O)N3CCN(c4ncccn4)CC3)c2c1=O)c1ccccc1F`, the Potency entry was “inactive”. Then `Cc1nc2ccn(Cc3cccnc3)c(=O)c2cc1C(=O)N1CCN(c2ccccc2F)CC1`, with “inactive”; and `O=C(COc1ccccc1Cl)N1N=C(c2cccs2)CC1c1ccco1` (stereo not drawn), with 35.5 µM (active); and `CCCCCn1c(=O)[nH]c2cc(C(=O)Nc3ccc(F)cc3)ccc2c1=O`, with “inactive”. On to `CCN1C(=O)[C@@H]2[C@@H](c3ccc(-c4ccc(OC)cc4)c(OC)c3)N3CCC[C@@]3(C(=O)OC)[C@@H]2C1=O`, for which the Potency entry is “inactive”. Turning to `CCN(CC)c1cc(NC2CCCCC2)c2c3c(onc13)-c1ccccc1C2=O`, the Potency result is “inactive”. Then `CC(C)c1ccc(NC(=O)c2cc(S(=O)(=O)N3CCc4ccccc4C3)ccc2F)cc1`, with “inactive”; and `COc1cc(C(=O)Nc2ccc(OCc3cc(=O)n4ccc(C)cc4n3)cc2)cc(OC)c1OC`, with “inactive”; and `CCOc1ccc(N2C(=O)/C(=C/c3ccc(C)o3)N(C)C2=S)cc1`, with 28.2 µM (active). On to `CC(=O)c1ccc(NC(=O)c2nc(-c3ccc(C)cc3)n3c2CCCCC3)cc1`, for which the Potency entry is “inactive”. Take `O=C(/C=C\NCC(=O)c1ccccc1)c1ccccc1`: the Potency was 28.2 µM (active).

Take `Cc1cc(N)n(-c2ccc(S(=O)(=O)N3CCCC3)cc2[N+](=O)[O-])n1`: the Potency was 50.1 µM (active). To `CN(C)C(CNC(=O)c1ccc(S(=O)(=O)NCc2ccco2)cc1)c1ccccc1` (stereo not drawn) belongs “inactive”. Then `O=C(Nc1nc2c(s1)CCCC2)c1ccccc1F`, with “inactive”; and `CC(=O)n1c(C=Nc2ccccc2)c(O)c2ccccc21`, with “inactive”; and `COc1ccc2[nH]c(=O)c(CN(Cc3nnnn3CCc3ccccc3)CC3CCCO3)cc2c1` (stereo not drawn), with “inactive”. `CC(=O)c1cccc(NC(=O)c2nc(-c3ccccc3)n(-c3cccc(C)c3)n2)c1`: the Potency entry is “inactive”. On to `C=Cc1ccc(Cn2c(C(=O)OC)cc3sc(C)cc32)cc1`, for which the Potency entry is “inactive”. For `Cc1nn(C)c2c1c(C(F)(F)F)cc(=O)n2C(C)C(=O)NCc1ccc(Cl)cc1` (stereo not drawn), the Potency result was “inactive”.

As for `CCCCNC(=O)CSc1nc2cc3c(cc2c(=O)n1CCCCCC(=O)NCc1ccc2c(c1)OCO2)OCO3`, the Potency entry was “inactive”. `CCOC(=O)c1cc2n(c1N)-c1ccccc1C2=O`: the Potency was 31.6 µM (active). With `O=C(Cc1ccccc1)NNC1CC(=O)N(c2ccc(Br)cc2)C1=O` (stereo not drawn), the Potency result was “inactive”. Then `Cc1nn(C(=O)c2ccoc2C)c(N)c1-c1ccccc1`, with “inactive”; and `Cc1cc(=O)[nH]c(N/N=C/c2c(C)nn(-c3ccccc3Cl)c2Cl)n1`, with “inactive”; and `O=C1CC(c2ccccc2)C(=O)N1c1cccc(O)c1` (stereo not drawn), with “inactive”. With `NC(=O)CC[C@@H]1NC(=O)[C@@H]2CCCN2C(=O)c2cc([N+](=O)[O-])cc(F)c2NCCC[C@@H](C(N)=O)NC1=O`, the Potency is 44.7 µM (active). To `COC(=O)C1=NN(c2ccccc2)C2C(=O)N(c3ccccc3OC)C(=O)C12` (stereo not drawn) belongs “inactive”; to `CCc1cc(=O)oc2c(C)c(OCC(=O)NCCN3CCOCC3)ccc12`, “inactive”; to `Cc1cnc(CN(C)C(=O)CC2C(=O)NCCN2Cc2cccc(F)c2F)[nH]1` (stereo not drawn), “inactive”. To `COc1ccccc1Nc1nc(N)nc(N)c1S(=O)(=O)c1ccccc1` belongs “inactive”. On to `Cc1cccc(CC(=O)Nc2cccc(-c3cn4cccnc4n3)c2)c1`, for which the Potency result is “inactive”. Then `CCCn1c2ccccc2c2cnn(CC(=O)N(C)c3ccccc3CC)c(=O)c21`, with “inactive”; and `COc1ccc(C(CC(=O)N2CCN(c3ccccc3)CC2)c2c(O)cc(OC)cc2OC)cc1` (stereo not drawn), with “inactive”.

For the molecule `O=C1NC(=O)N(Cc2ccco2)C(=O)/C1=C\c1cccn1CCOc1ccccc1`, the Potency is 11.2 µM (active).

For the molecule `COc1ccc(Nc2ncc3c(n2)CCN(C(=O)OC(C)(C)C)C3)cc1`, the Potency entry was “inactive”. In the case of `Cc1nc2ccccc2c(=O)n1-c1ccc(Cl)cc1Cl`, the Potency result was “inactive”.

With `COc1ccc(N2CCN(Cc3nc4c(c(=O)[nH]c(=O)n4C)n3Cc3ccc(Cl)cc3)CC2)cc1`, the Potency entry was “inactive”. To `CCn1c(=O)c(=O)[nH]c2c(=O)oc3ccc(S(=O)(=O)Nc4ccc(OC)cc4)cc3c21` belongs 35.5 µM (active); to `CS(=O)(=O)Nc1cccc(C2=NN(S(=O)(=O)c3ccccc3)C(c3cccs3)C2)c1` (stereo not drawn), “inactive”. Then `COc1ccc(S(=O)(=O)NCc2cccn2Cc2cccc(C)c2)cc1`, with “inactive”. To `O=C(CSc1nnc(-c2cccs2)n1Cc1ccco1)c1ccc2c(c1)OCO2` belongs “inactive”.

In the case of `COc1ccc(-c2nc3sc(CCNC(=O)C(C)(C)C)c(C)n3n2)cc1`, the Potency entry was “inactive”. For the molecule `COc1cc(C(=O)Nc2ccc(OCc3cc(=O)n4cc(C)sc4n3)cc2)cc(OC)c1OC`, the Potency entry is “inactive”.

Regarding `CCOc1ccccc1NC(=O)Cn1nnc(C(=O)Nc2ccc(C)c(C)c2)c1N`, the Potency result is “inactive”. With `Cc1ccc(NC2=C(c3ccc(C(F)(F)F)cc3)C(=O)c3ccccc32)cc1F`, the Potency entry was “inactive”. To `COc1ccc(NC(=O)c2sc3nc(-c4cc5cccc(OC)c5oc4=O)[nH]c(=O)c3c2C)cc1` belongs “inactive”; to `COc1ccc(C(=O)NC(=S)NC2CCCCC2)cc1`, 1.41 µM (active); to `O=C(Nc1ccccc1)O/N=C1\CCCCC1c1ccc([N+](=O)[O-])cc1[N+](=O)[O-]` (stereo not drawn), “inactive”. To `O=c1oc(-c2ccco2)nc2sc3c(c12)CCCCC3` belongs “inactive”. As to `CC(=O)N1c2ccccc2CC1C(=O)N1CCN(c2ccc(F)cc2)CC1` (stereo not drawn), the Potency result was “inactive”. For `O=C(OCC#CCSc1nnc(-c2ccncc2)o1)c1sc2ccccc2c1Cl`, the Potency entry is “inactive”. To `Cc1cccc2sc(N(CCCN(C)C)C(=O)CCS(=O)(=O)c3ccccc3)nc12` belongs 10 µM (active); to `CCCOc1ccc(C(=O)Nc2ccc3oc(-c4cccc(Cl)c4Cl)nc3c2)cc1`, “inactive”.

For the molecule `COCC(C)NS(=O)(=O)c1ccc(N2CCCCS2(=O)=O)cc1` (stereo not drawn), the Potency result was “inactive”. On to `NC(=O)C1CCN(C(=O)c2cccc(NC(=O)c3nsc4ccccc34)c2)CC1`, for which the Potency result is “inactive”. Then `O=C(CCC(=O)N/N=C/c1ccc(Br)o1)N/N=C/c1ccc(Br)o1`, with 35.5 µM (active); and `CC1CCCN(c2csc3ccc(F)cc3c2=O)C1` (stereo not drawn), with “inactive”. Regarding `COc1cc(N2C(=O)CSC2=S)cc(OC)c1OC`, the Potency result was “inactive”.

For `O=C(CSc1nnc(-c2cccnc2)n1CCc1ccccc1)NCc1ccccc1`, the Potency entry was “inactive”. Then `CCCNC(=O)NCc1ccc(N2CCCC2=O)cc1`, with “inactive”; and `CC(C)S(=O)(=O)c1oc(-c2ccc(F)cc2)nc1S(=O)(=O)c1ccc(F)cc1`, with 2.24 µM (active); and `Cc1c(NC(=S)Nc2ccccc2)c(=O)n(-c2ccccc2)n1C`, with “inactive”. For `Cc1cccc(N(C)C(=O)CS(=O)(=O)c2cccc3nsnc23)c1`, the Potency entry is “inactive”. Turning to `CCC(C)Nc1oc(-c2ccc(COc3ccc(Cl)cc3)o2)nc1C#N` (stereo not drawn), the Potency entry is “inactive”. To `COc1ccc(-c2nc(CS(=O)CC(=O)N3CCc4ccccc4C3)c(C)o2)cc1` (stereo not drawn) belongs 2 µM (active). To `CC(=O)Nc1ccc(S(=O)(=O)N2CCN(c3ccccc3)CC2)cc1` belongs “inactive”; to `COC(=O)[C@@]12CCCN1[C@H](c1ccc(-c3ccc(F)cc3)c(OC)c1)[C@H]1C(=O)N(C)C(=O)[C@H]12`, “inactive”; to `COc1ccc(NC(=O)COCc2cc(-c3ccco3)on2)cc1`, “inactive”.

`COc1ccc(CNC(=O)C2=Cc3cccc(OC)c3OC2)cc1OC`: the Potency entry was “inactive”. Consider `Cc1cc(N=Nc2ccc3ccccc3c2)ccc1O`, for which the Potency entry is “inactive”.

In the case of `Cc1ccc(C(=O)Cn2cc([N+](=O)[O-])nc2C)cc1`, the Potency entry is “inactive”. Then `COc1cccc(NC(=O)CCNS(=O)(=O)c2ccc3c(c2)oc(=O)n3C)c1`, with “inactive”; and `Cc1nnc(NC(=O)CSc2nc3c([nH]c4ccccc43)c(=O)n2-c2cccc(Cl)c2)s1`, with “inactive”; and `CCCCn1c(=N)c(S(=O)(=O)c2ccccc2)cc2c(=O)n3cccc(C)c3nc21`, with “inactive”. To `C[C@@H](NC(=O)OC(C)(C)C)c1nnc(S(=O)(=O)Cc2ccccc2)o1` belongs 0.794 µM (active); to `O=C(C1CC(=O)N(c2ccc(F)cc2)C1)N1CCN(c2ccccc2)CC1` (stereo not drawn), “inactive”. As for `CCOC(=O)CN(C)Cc1c[nH]c2ccccc12`, the Potency was 35.5 µM (active). Take `Cc1nc2nc(SCC(=O)NCc3ccco3)nn2c(C)c1Cc1ccccc1`: the Potency is 20 µM (active). Turning to `CCOc1ccc(CNC(=O)c2cc(-c3ccc(Cl)s3)nc3ccccc23)cc1`, the Potency result was “inactive”. For `Cc1ccc(CCNC(=O)c2nnc(Cc3cccc(F)c3)o2)cc1`, the Potency result is “inactive”.

Regarding `Cc1cccc(NC(=O)CSc2nc(-c3ccco3)cc(C(F)(F)F)n2)c1C`, the Potency result is “inactive”. For the molecule `Cc1cc(C)cc(NC(c2nnc(-c3cccc(F)c3)o2)c2ccc(F)cc2Cl)c1` (stereo not drawn), the Potency result is “inactive”.

Turning to `COc1ccccc1C(CNC(=O)c1cccc(S(=O)(=O)Nc2ccc(F)cc2)c1)N(C)C` (stereo not drawn), the Potency result is “inactive”. To `O=C1Cc2cc(S(=O)(=O)Nc3ccc(OC(F)(F)F)cc3)cc3c2N1CCC3` belongs “inactive”; to `CSCCC1NC2(C(=O)Nc3ccc(Cl)cc32)[C@@H]2C(=O)N(C3CCCC3)C(=O)[C@H]12` (stereo partly drawn), 31.6 µM (active). Then `CCc1nc2nc(C)cc(Nc3ccc(F)c(Cl)c3)n2n1`, with “inactive”; and `Cc1ccc(SCC(=O)NC(=O)NCc2ccco2)c(C)c1`, with “inactive”.

The values above are taken from PubChem BioAssay AID485364 (National Center for Advancing Translational Sciences (NCATS), 2010).
